From PubChem BioAssay (NCATS)
Inconclusive results are not listed. Active and inactive are the calls of the source. Calls come from the whole dose curve.

Assays:
[1] = qHTS drug screen for cell cycle checkpoint inhibitors in PARPi-resistant BRCA-mutant ovarian cancer cell lines. (AID 1963452); details: PEO1/OlaR viability, CellTiter-Glo luminescence, 96 h; for Z-AUC: stronger effect = lower value; note: potency is the fitted concentration of half-maximal effect
In short: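 PEO1, PEO4 and PEO1/OlaR ovarian cancer cells, 600 per well, exposed 96 h at 37C to a dilution series. Viability read by CellTiter-Glo luminescence, normalized to DMSO and empty wells; activity summarized as Z-AUC.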

[2] = qHTS for identification of novel therapeutic agents for treatment of microphthalmiaassociated transcription factor (MiT) renal cell carcinoma (RCC) (AID 1963991); details: CellTiter-Glo, 48 h, stronger effect = lower value;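 note: curves scaled with 100% = DMSO viability and 0% = empty wells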
In short: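 UOK109/UOK124/UOK145 (TFE3 fusions, three partners); 500 cells/well; MIPE v4.0, 1912 cpds, 11 conc.; 48 h, 37 C; CellTiter-Glo, 15 min RT; lum. Norm.: DMSO 100%, empty 0%.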

[3] = measured here: PEO1 parental Z-AUC
[4] = TFE3-RCC UOK109 viability, measured here: UOK109 Z-AUC
[5] = TFE3-RCC viability, measured here: UOK124 Z-AUC
[6] = TFE3-RCC viability, measured here: UOK145 Z-AUC

Structure (SMILES) | Z-AUC [1] | Z-AUC [1, 3] | Z-AUC ([1]; measured here: PEO4 Z-AUC) | Potency [1] | z-score [2, 4] | z-score [2, 5] | z-score [2, 6]
CC(C)(F)C[C@H](N[C@@H](c1ccc(-c2ccc(S(C)(=O)=O)cc2)cc1)C(F)(F)F)C(=O)NC1(C#N)CC1 | -0.727 (inactive) | 1.36 | 0.322 | – | – | – | –
Cc1cccc(-c2[nH]c(C(C)(C)C)nc2-c2ccc3c(c2)OCO3)n1 | -0.37 (inactive) | -0.0617 | 0.278 | – | – | – | –
CN(C)CCOc1cc(-c2cn[nH]c2)ccc1NC(=O)C1COc2ccccc2O1 (centres undefined) | 1.15 (inactive) | 0.743 | 1.03 | – | – | – | –
CCOC(=O)[C@@H](N)CCC(=O)N[C@@H](CSCc1ccccc1)C(=O)N[C@@H](C(=O)OCC)c1ccccc1 | 1.2 (inactive) | 1.04 | 1.07 | – | – | – | –
CCNC(=O)c1noc(-c2cc(C(C)C)c(O)cc2O)c1-c1ccc(CN2CCOCC2)cc1 | – | – | – | 0.0245 µM (active) | – | – | –
CC(C)[C@H](O)C(=O)N[C@@H](C)C(=O)N[C@@H]1C(=O)N(C)CCc2ccccc21 | -0.413 (inactive) | -0.342 | -0.336 | – | – | – | –
O=C(NCCCCN1CCOCC1)c1cc2ccccc2o1 | 1.41 (inactive) | 1.22 | 1.23 | – | 0.969 | 0.64 | 0.273
CCN1CCC(n2cc(CNc3cc(Cl)c4ncc(C#N)c(Nc5ccc(F)c(Cl)c5)c4c3)nn2)CC1 | -1.28 (inactive) | -0.754 | -1.71 | – | – | – | –
COc1nc(C)cnc1NS(=O)(=O)c1cccnc1-c1ccc(-c2nnco2)cc1 | 1.25 (inactive) | 1.67 | 1.16 | – | 1.22 | 0.956 | 0.662
NCC1CCC(C(=O)O)CC1 (centres undefined) | -0.425 (inactive) | -0.68 | -0.142 | – | 0.68 | 0.972 | 0.669
CC[C@H](C=C[C@@H](C)[C@H]1CC[C@H]2[C@@H]3CC=C4C[C@@H](O)CC[C@]4(C)[C@@H]3CC[C@]12C)C(C)C | 0.764 (inactive) | 1.79 | 1.84 | – | 0.875 | 0.915 | 1.02
CCC[C@H](N[C@@H](C)C(=O)N1[C@@H]2CCCC[C@H]2C[C@H]1C(=O)O)C(=O)OCC | -0.443 (inactive) | -0.451 | -0.177 | – | 0.586 | 0.337 | 0.752
CCC(C)SSc1ncc[nH]1 (centres undefined) | -1.01 (inactive) | -0.667 | -0.908 | – | – | – | –
N[C@@H](CC(=O)N1CCn2c(nnc2C(F)(F)F)C1)Cc1cc(F)c(F)cc1F | 0.69 (inactive) | 0.734 | 0.789 | – | 0.736 | 0.907 | 0.666
O=C(O)Cc1cccc(OCCCN(Cc2cccc(C(F)(F)F)c2Cl)CC(c2ccccc2)c2ccccc2)c1 | -0.299 (inactive) | 0.225 | 0.165 | – | -0.604 | 0.0786 | 0.416
O=C(c1ccc(C(=O)N2CCC(N3CCCC3)CC2)c(Nc2ccccc2)c1)N1CCC(N2CCCC2)CC1 | 0.276 (inactive) | 0.308 | 0.42 | – | 0.9 | 1.07 | 0.591
CNC(=O)c1cc(COc2nnc(Nc3ccc(Cl)cc3)c3ccoc23)ccn1 | 0.731 (inactive) | 0.432 | 0.337 | – | – | – | –
CCCCC(F)(F)[C@@]1(O)CC[C@H]2[C@H](CC(=O)[C@@H]2CCCCCCC(=O)O)O1 | -0.514 (inactive) | 0.401 | 0.738 | – | 0.852 | 0.425 | 0.602
COc1ccc(-c2cc3nccn3c(Nc3ncccc3C(N)=O)n2)cc1OC | 0.398 (inactive) | 0.401 | 0.0675 | – | – | – | –
CN1CCc2c(n(Cc3ccc(C(=O)NO)cc3)c3ccccc23)C1 | 0.742 (inactive) | 0.892 | 0.628 | – | – | – | –
COc1cc2nccc(Oc3ccc(NC(=O)Nc4ccc(F)cc4F)c(F)c3)c2cc1OC | 0.868 (inactive) | 0.566 | 0.26 | – | – | – | –
Cc1ccc(C(=O)N(CCCN)[C@@H](c2oc3cc(Cl)ccc3c(=O)c2Cc2ccccc2)C(C)C)cc1 | – | -2.6 | -2.5 | 8.71 µM (active) | – | – | –
Nc1ncnc2c1ncn2[C@@H]1O[C@H](CO)[C@@H](O)[C@@H]1O | 1.52 (inactive) | 0.934 | 0.856 | – | – | – | –
